# Experimental data reported in the supplement of paper PMC10105736.
# Unmarked numbers belong to inactive results.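 Rule for the calls: active = MAPPIT score above the 99th percentile of random reference set scores in the same batch; inactive = at or below it.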
# Experiments:
# Assay in all cases: MAPPIT interaction score (arbitrary units); higher = stronger binary interaction signal, active = hit call of the paper
# [1] = target: Prosalpha2; details: pair source set: Lit-BM-16
# [2] = target: Rpt2; details: MAPPIT configuration: N-N
# [3] = target: Rpt4; details: MAPPIT configuration: N-N; pair source set: Lit-BM-16
# [4] = target: PolZ2; details: MAPPIT configuration: N-N; pair source set: Finley_Y2H
# [5] = target: Pis; details: MAPPIT configuration: N-N; pair source set: DPIM
# [6] = target: Prp3; details: MAPPIT configuration: N-N; pair source set: Curagen_high_conf
# [7] = target: Prosbeta2; details: MAPPIT configuration: N-N; pair source set: Lit-BM-16
# [8] = target: Prosbeta3; details: MAPPIT configuration: N-C; pair source set: Lit-BM-16
# [9] = target: Prosalpha4; details: MAPPIT configuration: N-N; pair source set: Lit-BM-16
# [10] = target: Prosbeta7; details: pair source set: Lit-BM-16
# [11] = target: Pgd; details: pair source set: RRS
# 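Note: HEK293T cells with Epo stimulation, STAT-responsive firefly luciferase reporter, fold induction versus unstimulated cells divided by the larger fold induction of two negative controls lacking either bait or prey.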
binder,measurement,setting,value
Rpt6 (protein) MTVTNRMEIESAYHKGEGFRSYYIQKIEELQLVVAEKHQNLRRLQAQRNELNAKVRMLREELQLLQEQGSYVGEVVKPMDKKKVLVKVHPEGKFVVDLDKNIDINDVTPNCRVALRNESYTLHKILPNKVDPLVSLMMVEKVPDSTYEMVGGLDKQIKEIKEVIELPVKHPELFDALGIAQPKGVLLYGPPGTGKTLLARAVAHHTECTFIRVSGSELVQKFIGEGSRMVRELFVMAREHAPSIIFMDEIDSIGSSRIESGSGGDSEVQRTMLELLNQLDGFEATKNIKVIMATNRIDILDPALLRPGRIDRKIEFPPPNEEARLDILKIHSRKMNLTRGINLRKIAELMPGASGAEVKGVCTEAGMYALRERRVHVTQEDFEMAVAKVMQKDSEKNMSIKKLWK,MAPPIT interaction score,[1]; MAPPIT configuration: N-C,1.08
same,MAPPIT interaction score,[1]; MAPPIT configuration: N-N,1.52
same,MAPPIT interaction score,[2]; pair source set: Finley_Y2H,2.59
same,MAPPIT interaction score,[2]; pair source set: Lit-BM-16,2.59
same,MAPPIT interaction score,[3],-0.794
rtp (protein) MAMDDYDDDMSSVGVTTARIENQHQQHPHQQGQHGHHQQGQGQSQYSAGAVKVGGWRYEDASRYIGEWNQRGQKHGIGHLQFADGTRYDGQFQEGLSQGVGCLWFADGAKYEGEFHQGWFHGNGIFWRADGMKYEGEFRGGKIWGLGLLTFQDFTHGFPRNEGFFQDCRFMRRRRCPEVVQRAQKCALMARSQCEHPY,MAPPIT interaction score,[4],0.217
CG7601 (protein) MKVQDMDKCAPSSDWNVLYWVLGTVLMPVALPLAIINIWQRFQAQKFRNQLPGKVVLITGASSGLGESLAHVFYRAGCRVILAARRTQELERVKKDLLALDVDPAYPPTVLPLDLAELNSIPEFVTRVLAVYNQVDILINNGGISVRADVASTAVDVDLKVMVVNYFGSVALTKALLPSMVKRGSGHICFISSVQGKFAIPQRAAYSASKHAMQAFADSLRAEVANKNINVSCVSPGYIRTQLSLNALTGSGSSYGKVDETTAKGMSPDKLAERILQCILRKEPDIIVSDVQAKIAYYLRHLCPSLYFWIMAKRAVKLENAEKKST,MAPPIT interaction score,[5],0.037
Mettl14 (protein) MSDVLKSSQERSRKRRLLLAQTLGLSSVDDLKKALGNAEDINSSRQLNSGGQREEEDGGASSSKKTPNEIIYRDSSTFLKGTQSSNPHNDYCQHFVDTGQRPQNFIRDVGLADRFEEYPKLRELIKLKDKLIQDTASAPMYLKADLKSLDVKTLGAKFDVILIEPPLEEYARAAPSVATVGGAPRVFWNWDDILNLDVGEIAAHRSFVFLWCGSSEGLDMGRNCLKKWGFRRCEDICWIRTNINKPGHSKQLEPKAVFQRTKEHCLMGIKGTVRRSTDGDFIHANVDIDLIISEEEEFGSFEKPIEIFHIIEHFCLGRRRLHLFGRDSSIRPGWLTVGPELTNSNFNSELYQTYFAEAPATGCTSRIELLRPKSPPPNSKVLRGRGRGFPRGRGRPR,MAPPIT interaction score,[6],1.8
Prosbeta4 (protein) MLNNYNSLAQPMWQNGPAPGEFYNFTGGQTPVQQLPRELTTMGPYGTKHSTASSTTGTSVLGIRYDSGVMLAADTLVSYGSMARYQNIERVFKVNKNILLGGSGDFADIQSIKRNIDQKMIEDQCCDDNIEMKPKSLASWMTRVLYNRRSRMNPLYIDVVVGGVDNEGTPYLANVDLRGRSYEDYVVATGFARHLAVPLVREKKPKDRDFTAVEASELIRTCMEVLYYRDTRNISQYTVGVCSVNGCGVEGPFQVNENWTFAETIKGY,MAPPIT interaction score,[7],2.07
Prosalpha4 (protein) MSSRYDRAVTIFSPDGHLLQVEYAQEAVRKGSTAVGVRGANCVVLGVEKKSVAQLQEDRKVRKICMLDNHVVMAFAGLTADARIMINRAQVECQSHRLNVEDPVTLEYITRFIAQLKQKYTQSNGRRPFGISCLIGGFDADGSAHLFQTEPSGIFYEYKANATGRSAKVVREFFEKSYREEEVANEHGAVKLAIRALLEVAQSGQNNLEVAIMENGKPLKMLDTDVITDYVKIIEKEKEEELEKKKQKK,MAPPIT interaction score,[8],1.51
Prosbeta3 (protein) MSILAYNGGCVVAMRGKDCVAIATDHRFGIQAQTISTDFKKVFHIGPRMFLGLTGLQTDILTVRDRLMFRKNLYETRENREMCPKPFSAMMSSFLYEHRFGPYFIEPVVAGLDPKTMEPFICNMDLIGCPNAPDDFVVAGTCAEQLYGMCETLWKPDLEPDQLFEVIAQSIVNAFDRDAMSGWGATVYIIEKDKITERTLKTRMD,MAPPIT interaction score,[1]; MAPPIT configuration: N-N,1.33
same,MAPPIT interaction score,[9],-0.232
same,MAPPIT interaction score,[10]; MAPPIT configuration: N-C,0.398
same,MAPPIT interaction score,[10]; MAPPIT configuration: N-N,0.197
up (protein) MSDDEEYTSSEEEEVVEETREETKPPQTPAEGEGDPEFIKRQDQKRSDLDDQLKEYITEWRKQRSKEEDELKKLKEKQAKRKVTRAEEEQKMAQRKKEEEERRVREAEEKKQREIEEKRMRLEEAEKKRQAMLQAMKDKDKKGPNFTIAKKDAGVLGLSSAAMERNKTKEQLEEEKKISLSFRIKPLAIEGFGEAKLREKAQELWELIVKLETEKYDLEERQKRQDYDLKELKERQKQQLRHKALKKGLDPEALTGKYPPKIQVASKYERRVDTRSYDDKKKLFEGGWDEISKDSNEKIWNEKKEQYTGRQKSKLPKWFGERPGKKAGEPETPEGEEDAKADEDIVEDDEEVEEEVVEEEDEEAEEDEEEEEEEEEEEEEEEEEEEEEEEEEEEEEE,MAPPIT interaction score,[11]; MAPPIT configuration: N-C,1.18
same,MAPPIT interaction score,[11]; MAPPIT configuration: N-N,0.149
